Screens from PubChem.
In the library only some 6.5% were active in any assay of this set; here they are far more common.
HepG2 tox = counter-screen for TGF-b inhibitors: cytotoxicity in HepG2 cells | actives 0.76% (n = 410,000) | HepG2 CAGA-GFP viability, ATP luminescence, 18 h | Potency, µM (highest dose often 46.1 µM), inactives show at the highest dose activity change, negative = cytotoxicity, usual class: cytotoxic; also: potency is read from the fitted curve at half-maximal effect
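HepG2 CAGA-GFP cells (1000/well, DMEM with 1% FBS) received compound, then TGF-beta at 500 pg/mL final, and were incubated 18 hours at 37 degrees C. Viability was read by CellTiter-Glo luminescence. Media-only wells were set as complete cell-killing and DMSO as no toxicity.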
IL1B secr inh = inhibitors of inflammasome signaling (IL-1 beta secretion); THP-1 LPS/ATP IL-1B secretion, AlphaLISA, 16 h; hits give low values; activity change, % at 57.5 µM; actives 4.7% (n = 360,000); AID 743279; in the data active = activity change below about -50%; inconclusive = mostly about -30% to -49%; also: % is scaled to controls: 0 for no effect and ±100 for the full control effect
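THP-1 cells pretreated 1 hr with compounds (up to 57.5 uM final), then stimulated with LPS (250 ng/mL final) plus ATP (1.25 mM final); secreted IL-1B measured by AlphaLISA after 16 hr, decreased signal indicating inhibition.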
TGFb SMAD3 inh = inhibitors of TGF-b signaling; HepG2 CAGA-GFP TGF-b/SMAD3 reporter, GFP fluorescence, 18 h; TGF-beta stimulated, 500 pg/mL final; Potency, µM (top dose mostly 46.1 µM), for inactives: top-dose activity, negative = inhibition, hits mostly inhibitors; actives 1.2% (n = 410,000); AID 588855; also: potency is read from the fitted curve at half-maximal effect; % is scaled to controls: 0 for no effect and ±100 for the full control effect; nearly all actives have a fitted effect of over 65% in size
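Inhibition was scored as loss of TGF-beta-induced (500 pg/mL final, 18 hours, 37 degrees C) GFP in HEPG2 cells carrying a CAGA-GFP reporter, in DMEM with 1% FBS. Well GFP was summed per cell; Activity was normalised to unstimulated and stimulated DMSO wells, then concentration-response fitting.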
HT1080NT lethal = kills 2HG-producing HT-1080-NT fibrosarcoma cells; AID 686970; HT-1080-NT fibrosarcoma viability, CellTiter-Glo ATP luminescence, 48 h; Potency, µM (top dose mostly 46.1 µM), for the others: at the highest dose activity, negative = less viability, hits mostly cytotoxic; actives 1.6% (n = 360,000);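 also: NT is the 2HG producing partner of a matched IDH1 knockdown line; potency is read from the fitted curve at half-maximal effect; 0% = DMSO-treated cells and -100% = media-only wells without cells; nearly all actives have a fitted effect of over 55% in size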
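A 48-hour cytotoxicity screen used HT-1080-NT cells plated 2 hours before compound delivery. ATP-based CellTiter-Glo luminescence measured viability, normalized to DMSO and no-cell controls.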
Giardia kill = Giardia lamblia killing; AID 540267; actives 0.15% (n = 340,000); Giardia lamblia trophozoite viability; activity change, % at 7.66 µM, hits read low; in the data active = activity change below about -80%; inconclusive = between about -30% and that limit;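 also: parasites exposed to compound for two days anaerobically before the ATP read; % is scaled to controls: 0 for no effect and ±100 for the full control effect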
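Killing of trophozoites was scored by loss of ATP luminescence after a 48 hrs anaerobic exposure to compounds at 37 deg C, using 100 cells per well.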
HT1080 IDH1KD tx = HT-1080 IDH1 knockdown cell toxicity (counter line). actives 2% (n = 360,000). Potency, µM (series often up to 46.1 µM), inactives show at the highest dose activity, negative = toxicity, actives largely listed as cytotoxic. HT-1080 IDH1 knockdown viability, ATP luminescence, 48 h;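 also: potency is read from the fitted curve at half-maximal effect; 0% = DMSO wells and -100% = cell-free medium wells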
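CellTiter-Glo luminescence after 48 h compound exposure at 37 degrees C of IDH1-knockdown HT-1080 cells in 5% FBS RPMI. %Activity scaled between DMSO wells and cell-free media wells, with curves fitted and assigned curve classes.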
The depositor's hits bear a star; ? = inconclusive; · = no result shown; [ ] = dose if it differs, or a comment. Unless noted, calls follow the shape of the dose curve; as a rule, active = well fitted curve in the direction sought with a large enough effect; inconclusive = small, poorly fitted or top-dose-only effect, or another doubt; inactive = no such curve, though single readings can be large; an effect the other way counts as inactive or inconclusive.

SMILES | HepG2 tox | IL1B secr inh | TGFb SMAD3 inh | HT1080NT lethal | Giardia kill | HT1080 IDH1KD tx
CN(C)CCCNC(=O)c1cc(C(=O)c2cccc(Cl)c2Cl)c[nH]1 | -2.9% | -58.1* | 7.8% | -22.5% | 14.2 | -26.4%
Cc1ccc(CN(CC(O)COc2cccc3[nH]cc(C)c23)C(C)(C)C)cc1 (stereo not given) | 12.6µM* | -2.5 | ? | ? | 33.3 | -16.7%
CCC(C)c1ccccc1OCCCNC1CCCC1 (stereo not given) | -50.1% | -69.7* | ? | -27.0% | -8.9 | -23.6%
COc1ccc(CC(N)c2csc(Nc3ccc(C(=O)c4ccccc4)cc3)n2)cc1 (stereo not given) | -111.5% | -69.7* | ? | ? | · | ?
CCNC(=S)N(Cc1ccc2c(c1)OCO2)C1CC(=O)N(c2ccc(F)cc2)C1=O (stereo not given) | 6.4% | 0.0 | ? | -13.7% | -7.6 | -15.7%
Cc1cc(-c2n[nH]c(=S)n2/N=C/C(Cl)=C/c2ccccc2)n[nH]1 | -20.3% | -96.9* | ? | ? | -20.3 | ?
Cc1ccc(NC(=O)c2nc[nH]c2C(=O)N2CCN(C(=O)OC(C)(C)C)CC2)cc1 | -1.9% | -15.5 | 4.5% | 14.3% | -1.0 | 8.8%
CCN(CC)CCNC(=O)c1cc2c(=O)n(C)c3ccccc3c2s1 | -53.3% | ? | -18.4% | ? | 10.0 | ?
Cc1ccc(-c2nnc3c(C(F)(F)F)nc4ccccc4n23)cc1 | -41.9% | -25.9 | ? | 3.8% | -3.1 | 12.1%
C(=N\c1nccs1)/c1c[nH]c2ccccc12 | -42.5% | 46.1 | -3.7% | -1.2% | 9.2 | -1.3%
O=C(N/N=C/c1ccc([N+](=O)[O-])cc1)c1cccc2cc[nH]c12 | -4.6% | -11.6 | -3.7% | -0.6% | -9.4 | -3.8%
C=CCN(C)CC/C=C1\c2ccccc2CSc2ccccc21 | -40.6% | -18.0 | -16.0% | ? | 2.7 | -26.2%
Cn1ccc(-c2cc(C(=O)O)c3ccccc3n2)n1 | -6.5% | 22.1 | 2.1% | 14.9% | ? | -2.4%
COc1ccc([N+](=O)[O-])cc1NC(=O)c1cncc(Br)c1 | -4.0% | 2.8 | -0.8% | 3.9% | 10.7 | 6.1%
CCc1nc2ccc(C(=O)NCCOc3ccc(OC)cc3)cn2c1N(CCC(C)C)CCN(C)C | -23.0% | -64.4* | 10.4% | ? | · | 20.6µM*
CCc1sc(C(=O)NCCCn2ccnc2)cc1Br | -44.3% | 14.7 | ? | 1.6% | 1.8 | 1.2%
O=C(Nc1ccc(N2CCOCC2)c(Cl)c1)c1ccc(Br)o1 | 5.1% | -74.0* | -1.0% | ? | 6.9 | -8.4%
O=C(CSC1CS(=O)(=O)c2cc([N+](=O)[O-])ccc21)NNC(=O)c1ccc(Cl)cc1 (stereo not given) | -67.4% | -2.2 | 12.6µM* | -9.0% | 11.2 | 5.2%
N/C(=N\c1nc2c(c(=O)[nH]1)CCCC2)Nc1ccc(Oc2ccccc2)cc1 | -8.8% | 0.8 | -2.0% | -16.2% | -2.6 | 10.8%[9.24 µM]
COc1cc(-c2onc3ccc(Br)cc23)cc(OC)c1OC | -2.4% | -11.9 | 10.4% | 1.84µM* | 3.3 | 1.84µM*
COc1ccc(C2=NOC(C(=O)NCc3cccs3)C2)cc1 (stereo not given) | 2.4% | 36.0 | 8.7% | ? | 1.2 | 5.17µM*
CCOC(=O)C1CCN(S(=O)(=O)c2ccc(NC(=O)c3ccco3)cc2)CC1 | -21.7% | -10.1 | -24.2% | -27.3% | 16.7 | -4.1%
Cc1ccc2cc(CN(Cc3nnnn3C3CCCCC3)CC3CCCO3)c(=O)[nH]c2c1 (stereo not given) | -22.4% | -9.2 | -33.4% | -2.3% | 6.8 | ?
Cc1cccc(-n2c(C)cc(C(=O)C(=O)Nc3ccccc3F)c2C)c1C | -28.3% | · | -17.9% | · | · | ·
NC(Cc1ccccc1)c1csc(Nc2ccc(C(=O)c3ccccc3)cc2)n1 (stereo not given) | -100.6% | -68.7* | ? | ? | · | ?
SMILES | HepG2 tox | IL1B secr inh | TGFb SMAD3 inh | HT1080NT lethal | Giardia kill | HT1080 IDH1KD tx
CC[C@]1(c2ccccc2)C(=O)N(C(=O)OC)N1C(=O)OC | -19.2% | -80.8* | ? | 4.1% | -14.6 | 6.0%
CCc1cccc(C)c1NC(=O)COn1nnc2ccc(C(F)(F)F)cc21 | -38.3% | 0.0 | -17.0% | -9.6% | 4.7 | -0.3%
CN(c1ccccc1)S(=O)(=O)c1cccc(NC(=O)c2ccc(Cl)c([N+](=O)[O-])c2)c1 | -4.0% | -87.6* | ? | -13.3% | -5.7 | ?
CC(C)Oc1cc(NC(=O)CS(=O)CC(=O)Nc2cccc(C(F)(F)F)c2)c(Cl)cc1Cl (stereo not given) | -114.1% | -63.5* | 11.2µM* | ? | 20.4 | ?
O=[N+]([O-])c1ccc(N=Nc2ncc[nH]2)cc1 | -13.9% | -109.6* | -11.4% | 18.4µM* | -3.5 | 6.51µM*
CCOC(=O)[C@]12CCC=C1N(Cc1ccc3c(c1)OCO3)C(=O)[C@H](CC(=O)NCc1cccc3ccccc13)C2 | · | -60.0* | · | ? | · | ?
O=C(O)CSc1cc(NS(=O)(=O)c2ccc(Br)cc2)c2ccccc2c1O | -27.1% | -51.0* | ? | 20.6µM* | -22.6 | 16.4µM*
CCN(CC(=O)NC(C)(C)C)C(=O)COc1c(Cl)cc(Cl)c2ccc(C)nc12 | -46.2% | 0.0 | ? | 6.2% | 1.5 | -23.9%
C[C@@H](NCCCn1cnc2c(OCc3ccccc3)ncnc21)c1cccc2ccccc12 | 14.1µM* | -26.7 | ? | -29.4% | -6.0 | ?
COc1cc(OC)cc(C(=O)NNC(=O)CCCOc2ccccc2)c1 | -1.5% | 10.4 | 1.5% | 0.0% | 20.2 | 7.4%
O=C(Nc1ccc([N+](=O)[O-])cc1)N1CCc2ccccc2C1 | -16.2% | -89.9* | -4.3% | -1.5% | 0.7 | 11.6µM*
Cc1ccc(C)c(OC(=O)CSc2nnc(-c3cccs3)o2)c1 | -2.2% | · | 28.3% | · | · | ·
CCN1C(=O)C(=O)N(CC(=O)NC(C)CCc2ccccc2)C1=O (stereo not given) | -45.1% | -0.8 | -6.9% | 6.3% | 9.3 | 5.9%
O=C(CC12CC3CC(CC(C3)C1)C2)N/N=C\c1ccc[nH]1 | 20.6% | -17.3 | -5.2% | -8.4% | 4.9 | -4.3%
CC12CCC(=O)C=C1CCC1C2C(O)CC2(C)C1CCC2(O)C(=O)COC(=O)COCC(=O)O (stereo not given) | 1.2% | -50.3* | 8.7% | ? | 2.8 | ?
CCN(CC)C1CCCCC1NS(=O)(=O)c1ccc(Cl)cc1 (stereo not given) | -4.7% | -7.9 | -0.5% | 11.0% | -14.9 | 1.3%
